Calls of active or inactive are those of the source.
biological target: Torsin-1A-interacting protein 2 (Homo sapiens) (UniProt Q8NFQ8); test: small molecules binding lysate-expressed LULL1 – cell lysate, human LULL1 lysate, 635/667 nm fluorescence, primary screen (AID 1092); settings: small-molecule microarray, hLULL1 lysate binding, 635 nm fluorescence; higher = more signal;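 also: probe is lysate of COS7 cells overexpressing human LULL1; score merges per-feature 667 nm fluorescence with signal-to-noise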
Sequence (Q8NFQ8 whole entry, looked up): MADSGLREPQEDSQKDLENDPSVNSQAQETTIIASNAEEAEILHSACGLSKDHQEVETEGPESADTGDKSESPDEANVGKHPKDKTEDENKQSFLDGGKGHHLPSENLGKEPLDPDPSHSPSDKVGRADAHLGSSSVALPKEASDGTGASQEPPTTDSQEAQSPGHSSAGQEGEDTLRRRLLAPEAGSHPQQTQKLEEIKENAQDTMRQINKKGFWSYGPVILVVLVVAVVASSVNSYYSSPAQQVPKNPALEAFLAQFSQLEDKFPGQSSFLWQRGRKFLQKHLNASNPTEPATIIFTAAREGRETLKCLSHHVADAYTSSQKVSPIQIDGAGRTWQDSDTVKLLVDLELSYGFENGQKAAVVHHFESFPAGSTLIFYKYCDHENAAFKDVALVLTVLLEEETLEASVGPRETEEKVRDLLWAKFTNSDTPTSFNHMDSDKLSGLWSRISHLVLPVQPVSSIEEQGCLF

SMILES | composite z-score
Cc1ccc([C@@H]2CC=C(C(=O)O)[C@H](c3ccccc3)N2S(=O)(=O)c2ccc(C)cc2)cc1 | 3.24
C=CCNC(=O)[C@H]1[C@@H]2C(=O)O[C@@H](c3ccccc3)[C@@H](c3ccccc3)N2[C@@H](c2ccc(O)cc2)[C@]12C(=O)Nc1ccc(C#CCNC(N)=O)cc12 | 1.87
O=C(NCC(F)(F)F)[C@@H]1c2ccccc2C(=O)N(Cc2ccccc2Cl)[C@H]1c1ccc(CO)cc1 | 1.18
C=C[C@H](OC)[C@@H](OC(=O)Nc1ccc(SC)cc1)c1ccc(OC)c(O)c1 | -0.023
C=CC[C@]1(C(=O)OC)N=C(c2ccc(OCCCO)cc2)O[C@H]1c1ccccc1CN=[N+]=[N-] | 1.37
COC(=O)Cn1c(C(=O)N2CCCC2)cc2c1C[C@H]1CN(C(=O)c3ccccc3)[C@@](Cc3ccccc3)(C(=O)OC)[C@@H]21 | 2.52
Cc1ccc(S[C@]2(C(=O)NCCCN(C)C)CC(=O)N(Cc3ccccc3)[C@@H]2c2ccc(CO)cc2I)cc1 | 2.68
C#CCCCON=C1C[C@@H](O)[C@@H](O)[C@@H]2[C@@H]3C(=O)N(Cc4ccc5c(c4)OCO5)C(=O)[C@@H]3CC[C@@H]12 | 0.852

test system: not listed separately; test: optical density change of DRC41 E. coli – strain DRC41, OD650, 24 h, E. coli filamentation project, primary screen (AID 1093);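 also: MC1000 strain lacking acrAB efflux and sulA so SOS filamentation is blocked; test concentration not given here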; settings: E. coli DRC41 growth, higher = more signal, called active from +8 up or from −8 down

SMILES | z-score
C[C@@H]1CC[C@H]2C(=O)N3[C@@H](CC[C@@H](C)[C@@H]3c3cccc(N4CCOCC4)c3)C(=O)N2[C@H]1c1cccc(N2CCOCC2)c1 | 0.593 (inactive)
O=C1c2ccccc2[C@](Cc2ccccc2I)(C(=O)O)[C@H](c2ccc(CO)cc2)N1C1CCCCC1 | 2.51 (inactive)
COCCCNC(=O)[C@@]1(c2ccc([N+](=O)[O-])cc2)CC(=O)N(C2CCCCC2)[C@@H]1c1ccc(CO)cc1 | 0.77 (inactive)
C=C(C(=O)CC[C@H](OC(=O)c1ccccc1-c1ccccc1C(=O)O)c1ccc(CO)o1)C(C)C | -0.309 (inactive)
CSCC[C@@H]1NC(=O)CC=C[C@@H](C)COC(=O)[C@H](CCSC)NC(=O)CC=C[C@@H](C)COC1=O | -0.566 (inactive)
CC1=C([C@H](O)CCc2ccccc2)[C@H](CO)[C@@H]2C(=O)N(Cc3ccccc3)C(=O)[C@@H]2C1 | 1.72 (inactive)
CO[C@H]1COC(=O)[C@@H](C)NC(=O)CC=C[C@@H](C)[C@H](OC)COC(=O)CC=C[C@@H]1C | 1.25 (inactive)
CC(C)NC(=O)[C@@]1(Cc2ccccc2I)c2ccccc2C(=O)N(C2CCCCC2)[C@H]1c1ccc(CO)cc1 | -0.432 (inactive)
O=C1O[C@@H](c2ccccc2)[C@@H](c2ccccc2)N2[C@@H](c3ccccc3OCCO)[C@]3(C(=O)Nc4ccc(C#CC5=CCCCC5)cc43)[C@@H](C(=O)O)[C@H]12 | 2.04 (inactive)
O=C1O[C@@H](c2ccccc2)[C@@H](c2ccccc2)N2[C@@H](c3ccc(OCCO)cc3)[C@]3(C(=O)Nc4ccc(C#CCCO)cc43)[C@@H](C(=O)N3CCN(c4ncccn4)CC3)[C@H]12 | 1.14 (inactive)
CC(=O)NCCCC[C@@H]1NC(=O)[C@@H]2C[C@H](C(=O)NCCCCCCN(C)C)[C@H](c3ccc(O)cc3)N2C1=O | 1.02 (inactive)
O=C(NCc1ccccc1)[C@@]1(CCS(=O)(=O)c2ccccc2)COC(c2ccc(OCCCO)cc2)=N1 | 2.12 (inactive)
O=C1O[C@@H](c2ccccc2)[C@@H](c2ccccc2)N2[C@@H](c3ccc(O)cc3)[C@]3(C(=O)Nc4ccccc43)[C@@H](C(=O)N3CCN(c4ncccn4)CC3)[C@H]12 | 3.16 (inactive)
COc1ccc(C(O)C2C=CC3C(=O)N(C)C(=O)C3N2N2CCCCC2)cc1OCc1ccccc1 (centres undefined) | -1.23 (inactive)
COc1cc([C@@H]2N[C@H](C(=O)O)Cc3c2[nH]c2ccccc32)cc(OC)c1OC | 0.233 (inactive)
COCCOC(=O)N1C(=O)[C@@]2(c3cc(C#CC4=CCCCC4)ccc31)[C@H](C(=O)NC[C@H](O)c1ccccc1)[C@H]1C(=O)O[C@H](c3ccccc3)[C@H](c3ccccc3)N1[C@@H]2c1ccccc1OCCO | -0.0963 (inactive)
COc1ccc(CCNC(=O)[C@@]2(c3ccc([N+](=O)[O-])cc3)CC(=O)N(C(C)C)[C@@H]2c2ccc(CO)cc2)cc1 | 1.89 (inactive)
CC(=O)NCCCC[C@@H]1NC(=O)[C@H]2C[C@@H](C(=O)NCCCCCCN(C)C)[C@@H](c3ccc(O)cc3)N2C1=O | -0.179 (inactive)

SMILES | z-score
NC(=O)NCC#Cc1ccc2c(c1)[C@]1(C(=O)N2)[C@H](c2ccccc2OCCO)N2[C@H](c3ccccc3)[C@H](c3ccccc3)OC(=O)[C@H]2[C@@H]1C(=O)N1CCN(c2ncccn2)CC1 | 2.9 (inactive)
CO[C@H]1COC(=O)CC=C[C@H](C)[C@@H](OC)COC(=O)CC=C[C@@H]1C | 0.898 (inactive)
CN(C)C(=O)[C@@]1(Cc2ccccc2N=[N+]=[N-])N=C(c2ccc(OCCCO)cc2)O[C@H]1c1ccccc1CN=[N+]=[N-] | 0.859 (inactive)
O=C(CS)NCCCCCNC(=O)[C@H]1C[C@H]2C(=O)N3CCC[C@H]3C(=O)N2[C@H]1c1ccc(O)cc1 | 1.62 (inactive)
Cc1ccccc1C(O)C1C=CC2C(=O)N(c3ccccc3)C(=O)C2N1Nc1ccc(C#N)cc1 (centres undefined) | 0.478 (inactive)
COC(=O)[C@@]1(Cc2ccccc2N=[N+]=[N-])N=C(c2ccc(OCCCO)cc2)O[C@H]1c1ccccc1CN=[N+]=[N-] | 0.255 (inactive)
CCCCCCc1nc(C2CC2)c(C)c2c1[Si](C(C)C)(C(C)C)OC2 | 1.69 (inactive)
C[N+](C)(C)CCCC[C@@H]1NC(=O)[C@H]2C[C@@H](C(=O)NCc3ccc(F)cc3)[C@@H](c3cccc(OCCO)c3)N2C1=O | 0.973 (inactive)
CCCNC(=O)[C@@H]1c2ccccc2C(=O)N(Cc2cc(F)cc(C(F)(F)F)c2)[C@H]1c1ccc(CO)cc1 | 1.97 (inactive)
C#CCCCON=C1C[C@@H](O)[C@@H](O)[C@@H]2[C@@H]3C(=O)N(Cc4ccc5c(c4)OCO5)C(=O)[C@@H]3CC[C@H]12 | 0.523 (inactive)
Cc1ccc([C@@H]2CC=C(C(=O)O)[C@H](c3ccccc3)N2S(=O)(=O)c2ccc(C)cc2)cc1 | -1.25 (inactive)
C=CCNC(=O)[C@H]1[C@@H]2C(=O)O[C@@H](c3ccccc3)[C@@H](c3ccccc3)N2[C@@H](c2ccc(O)cc2)[C@]12C(=O)Nc1ccc(C#CCNC(N)=O)cc12 | 2.18 (inactive)
O=C(NCC(F)(F)F)[C@@H]1c2ccccc2C(=O)N(Cc2ccccc2Cl)[C@H]1c1ccc(CO)cc1 | 0.939 (inactive)
C=C[C@H](OC)[C@@H](OC(=O)Nc1ccc(SC)cc1)c1ccc(OC)c(O)c1 | 2.04 (inactive)
C=CC[C@]1(C(=O)OC)N=C(c2ccc(OCCCO)cc2)O[C@H]1c1ccccc1CN=[N+]=[N-] | 1.37 (inactive)
COC(=O)Cn1c(C(=O)N2CCCC2)cc2c1C[C@H]1CN(C(=O)c3ccccc3)[C@@](Cc3ccccc3)(C(=O)OC)[C@@H]21 | 0.214 (inactive)
Cc1ccc(S[C@]2(C(=O)NCCCN(C)C)CC(=O)N(Cc3ccccc3)[C@@H]2c2ccc(CO)cc2I)cc1 | -0.563 (inactive)
C#CCCCON=C1C[C@@H](O)[C@@H](O)[C@@H]2[C@@H]3C(=O)N(Cc4ccc5c(c4)OCO5)C(=O)[C@@H]3CC[C@@H]12 | 0.105 (inactive)
